In ChEMBL document CHEMBL2218924, “A broad activity screen in support of a chemogenomic map for kinase signalling research and drug discovery” (Biochem J, 2013):

Key:
[1] = target: Tyrosine-protein kinase SYK (Homo sapiens) (UniProt P43405); conditions: at 10 µM
[2] = target: T1, Mitogen-activated protein kinase kinase kinase 7 (Homo sapiens) (UniProt O43318); conditions: at 1 µM
T1 sequence (whole entry): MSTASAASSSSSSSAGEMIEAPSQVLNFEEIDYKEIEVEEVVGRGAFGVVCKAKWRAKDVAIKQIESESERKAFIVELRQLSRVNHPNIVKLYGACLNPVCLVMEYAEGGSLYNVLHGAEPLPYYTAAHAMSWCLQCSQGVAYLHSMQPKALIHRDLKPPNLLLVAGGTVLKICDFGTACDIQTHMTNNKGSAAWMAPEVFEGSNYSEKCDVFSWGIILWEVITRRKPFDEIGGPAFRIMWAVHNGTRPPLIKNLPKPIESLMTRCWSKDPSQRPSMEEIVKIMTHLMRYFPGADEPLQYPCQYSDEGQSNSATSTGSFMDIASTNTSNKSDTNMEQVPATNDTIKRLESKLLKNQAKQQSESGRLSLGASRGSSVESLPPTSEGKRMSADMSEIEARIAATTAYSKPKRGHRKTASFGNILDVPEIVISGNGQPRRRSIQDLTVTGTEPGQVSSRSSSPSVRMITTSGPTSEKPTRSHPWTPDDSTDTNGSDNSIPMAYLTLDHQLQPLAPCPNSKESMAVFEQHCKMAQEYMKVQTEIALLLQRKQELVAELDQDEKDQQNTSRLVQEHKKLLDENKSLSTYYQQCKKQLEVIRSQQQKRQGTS

[3] = target: T1, Mitogen-activated protein kinase kinase kinase 7 (Homo sapiens); conditions: at 10 µM
[4] = target: T2, Serine/threonine-protein kinase TAO1 (Homo sapiens) (UniProt Q7L7X3); conditions: at 1 µM
T2 sequence (whole entry): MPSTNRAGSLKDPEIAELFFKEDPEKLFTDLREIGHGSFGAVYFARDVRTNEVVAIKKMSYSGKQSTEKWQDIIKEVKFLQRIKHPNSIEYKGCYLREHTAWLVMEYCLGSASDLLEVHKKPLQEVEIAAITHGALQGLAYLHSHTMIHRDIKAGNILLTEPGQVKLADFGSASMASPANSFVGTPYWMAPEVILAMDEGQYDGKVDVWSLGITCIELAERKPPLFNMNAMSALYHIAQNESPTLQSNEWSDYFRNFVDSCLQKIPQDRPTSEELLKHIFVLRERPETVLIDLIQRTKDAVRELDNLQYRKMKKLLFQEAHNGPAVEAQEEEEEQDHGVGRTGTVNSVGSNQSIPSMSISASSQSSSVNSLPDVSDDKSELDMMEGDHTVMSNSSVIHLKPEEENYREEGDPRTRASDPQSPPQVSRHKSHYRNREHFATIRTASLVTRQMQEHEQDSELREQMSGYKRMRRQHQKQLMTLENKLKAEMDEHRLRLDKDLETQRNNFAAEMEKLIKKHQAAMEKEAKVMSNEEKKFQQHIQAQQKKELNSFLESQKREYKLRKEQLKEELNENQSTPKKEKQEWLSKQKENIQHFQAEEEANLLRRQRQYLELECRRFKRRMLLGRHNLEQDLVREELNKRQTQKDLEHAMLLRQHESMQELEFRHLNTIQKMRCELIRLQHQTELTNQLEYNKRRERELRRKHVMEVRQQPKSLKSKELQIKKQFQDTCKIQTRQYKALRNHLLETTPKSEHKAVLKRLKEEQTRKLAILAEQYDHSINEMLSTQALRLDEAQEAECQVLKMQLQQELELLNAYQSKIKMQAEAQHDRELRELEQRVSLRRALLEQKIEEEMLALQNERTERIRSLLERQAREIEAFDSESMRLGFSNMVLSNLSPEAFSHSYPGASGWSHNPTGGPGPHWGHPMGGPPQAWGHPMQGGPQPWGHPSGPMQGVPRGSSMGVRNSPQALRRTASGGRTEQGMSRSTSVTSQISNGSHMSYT

[5] = target: T2, Serine/threonine-protein kinase TAO1 (Homo sapiens); conditions: at 10 µM
[6] = target: T3, Serine/threonine-protein kinase TAO2 (Homo sapiens) (UniProt Q9UL54); conditions: at 1 µM
T3 sequence (whole entry): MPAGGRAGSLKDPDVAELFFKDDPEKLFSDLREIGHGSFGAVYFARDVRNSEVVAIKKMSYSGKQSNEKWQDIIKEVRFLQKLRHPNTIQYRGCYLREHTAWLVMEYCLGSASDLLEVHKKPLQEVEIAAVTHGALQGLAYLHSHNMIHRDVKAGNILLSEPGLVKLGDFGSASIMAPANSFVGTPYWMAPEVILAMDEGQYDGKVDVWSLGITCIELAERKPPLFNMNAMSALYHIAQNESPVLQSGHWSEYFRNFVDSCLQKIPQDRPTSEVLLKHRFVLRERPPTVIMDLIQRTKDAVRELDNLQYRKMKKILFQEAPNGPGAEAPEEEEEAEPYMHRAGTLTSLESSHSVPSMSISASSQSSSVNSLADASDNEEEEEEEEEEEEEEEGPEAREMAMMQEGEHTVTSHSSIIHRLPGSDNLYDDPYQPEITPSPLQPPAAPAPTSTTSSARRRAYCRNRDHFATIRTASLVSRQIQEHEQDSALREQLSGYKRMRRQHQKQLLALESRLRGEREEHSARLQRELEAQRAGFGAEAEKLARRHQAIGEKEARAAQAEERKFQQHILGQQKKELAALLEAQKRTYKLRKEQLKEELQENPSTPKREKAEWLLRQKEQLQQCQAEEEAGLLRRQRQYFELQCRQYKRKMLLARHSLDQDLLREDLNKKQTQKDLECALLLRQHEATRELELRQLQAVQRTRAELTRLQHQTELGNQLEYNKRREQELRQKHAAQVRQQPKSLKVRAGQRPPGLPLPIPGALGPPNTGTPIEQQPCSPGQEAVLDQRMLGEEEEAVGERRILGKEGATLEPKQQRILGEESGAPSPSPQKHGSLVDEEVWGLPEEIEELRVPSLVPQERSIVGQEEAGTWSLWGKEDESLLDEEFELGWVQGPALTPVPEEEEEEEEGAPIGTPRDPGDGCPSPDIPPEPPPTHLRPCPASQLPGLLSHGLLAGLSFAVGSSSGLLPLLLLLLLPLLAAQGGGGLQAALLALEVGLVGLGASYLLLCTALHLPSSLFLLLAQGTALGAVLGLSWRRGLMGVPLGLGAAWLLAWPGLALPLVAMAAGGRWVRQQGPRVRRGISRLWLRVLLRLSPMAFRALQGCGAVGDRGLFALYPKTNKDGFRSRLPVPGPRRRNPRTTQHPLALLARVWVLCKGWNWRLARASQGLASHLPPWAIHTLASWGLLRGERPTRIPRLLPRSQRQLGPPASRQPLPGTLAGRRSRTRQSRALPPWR

[7] = target: T3, Serine/threonine-protein kinase TAO2 (Homo sapiens); conditions: at 10 µM
[8] = target: T4, Serine/threonine-protein kinase TAO3 (Homo sapiens) (UniProt Q9H2K8); conditions: at 1 µM
T4 sequence (whole entry): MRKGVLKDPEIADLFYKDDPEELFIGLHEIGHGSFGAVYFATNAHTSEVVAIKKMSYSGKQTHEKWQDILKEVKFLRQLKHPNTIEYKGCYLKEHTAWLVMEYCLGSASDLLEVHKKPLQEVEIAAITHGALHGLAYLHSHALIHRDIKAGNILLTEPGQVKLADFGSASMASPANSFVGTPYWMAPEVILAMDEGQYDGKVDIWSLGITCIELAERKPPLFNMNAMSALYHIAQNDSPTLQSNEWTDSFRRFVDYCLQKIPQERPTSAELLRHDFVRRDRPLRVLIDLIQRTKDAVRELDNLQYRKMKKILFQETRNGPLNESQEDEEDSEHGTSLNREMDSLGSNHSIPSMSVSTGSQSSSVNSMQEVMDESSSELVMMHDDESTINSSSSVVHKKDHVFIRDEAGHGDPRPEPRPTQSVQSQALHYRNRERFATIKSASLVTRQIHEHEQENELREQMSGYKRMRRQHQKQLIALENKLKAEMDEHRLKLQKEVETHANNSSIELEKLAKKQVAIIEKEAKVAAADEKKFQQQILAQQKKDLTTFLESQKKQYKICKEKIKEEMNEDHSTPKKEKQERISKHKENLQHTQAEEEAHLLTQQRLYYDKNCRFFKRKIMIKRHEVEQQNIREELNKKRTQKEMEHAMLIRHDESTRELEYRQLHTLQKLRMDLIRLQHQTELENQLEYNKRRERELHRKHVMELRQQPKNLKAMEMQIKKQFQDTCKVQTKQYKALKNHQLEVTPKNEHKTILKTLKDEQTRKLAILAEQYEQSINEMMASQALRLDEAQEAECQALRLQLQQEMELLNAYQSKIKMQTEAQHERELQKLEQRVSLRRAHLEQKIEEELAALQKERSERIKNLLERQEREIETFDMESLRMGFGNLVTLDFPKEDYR

[9] = target: T4, Serine/threonine-protein kinase TAO3 (Homo sapiens); conditions: at 10 µM
[10] = target: T5, Serine/threonine-protein kinase TBK1 (Homo sapiens) (UniProt Q9UHD2); conditions: at 1 µM
T5 sequence (whole entry): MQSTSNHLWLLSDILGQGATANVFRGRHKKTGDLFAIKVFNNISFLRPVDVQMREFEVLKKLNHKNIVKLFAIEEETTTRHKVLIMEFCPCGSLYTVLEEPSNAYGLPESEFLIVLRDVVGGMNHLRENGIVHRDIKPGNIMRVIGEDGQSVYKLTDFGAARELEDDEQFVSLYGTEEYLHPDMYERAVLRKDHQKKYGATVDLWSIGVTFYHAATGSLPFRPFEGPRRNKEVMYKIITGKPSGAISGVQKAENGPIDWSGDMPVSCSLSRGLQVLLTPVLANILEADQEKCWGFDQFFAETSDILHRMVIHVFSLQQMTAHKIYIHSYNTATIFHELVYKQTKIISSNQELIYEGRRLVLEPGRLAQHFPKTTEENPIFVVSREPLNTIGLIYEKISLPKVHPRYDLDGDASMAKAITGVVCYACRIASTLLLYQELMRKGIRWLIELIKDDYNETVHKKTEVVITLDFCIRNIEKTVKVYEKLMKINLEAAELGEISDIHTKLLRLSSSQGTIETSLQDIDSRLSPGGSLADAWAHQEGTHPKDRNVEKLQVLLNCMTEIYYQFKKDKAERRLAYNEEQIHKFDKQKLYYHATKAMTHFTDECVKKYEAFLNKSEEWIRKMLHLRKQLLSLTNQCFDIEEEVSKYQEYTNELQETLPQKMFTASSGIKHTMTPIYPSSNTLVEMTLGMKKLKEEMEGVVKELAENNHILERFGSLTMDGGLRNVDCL

[11] = target: T5, Serine/threonine-protein kinase TBK1 (Homo sapiens); conditions: at 10 µM
[12] = target: T6, TGF-beta receptor type-1 (Homo sapiens) (UniProt P36897); conditions: at 1 µM
T6 sequence (whole entry): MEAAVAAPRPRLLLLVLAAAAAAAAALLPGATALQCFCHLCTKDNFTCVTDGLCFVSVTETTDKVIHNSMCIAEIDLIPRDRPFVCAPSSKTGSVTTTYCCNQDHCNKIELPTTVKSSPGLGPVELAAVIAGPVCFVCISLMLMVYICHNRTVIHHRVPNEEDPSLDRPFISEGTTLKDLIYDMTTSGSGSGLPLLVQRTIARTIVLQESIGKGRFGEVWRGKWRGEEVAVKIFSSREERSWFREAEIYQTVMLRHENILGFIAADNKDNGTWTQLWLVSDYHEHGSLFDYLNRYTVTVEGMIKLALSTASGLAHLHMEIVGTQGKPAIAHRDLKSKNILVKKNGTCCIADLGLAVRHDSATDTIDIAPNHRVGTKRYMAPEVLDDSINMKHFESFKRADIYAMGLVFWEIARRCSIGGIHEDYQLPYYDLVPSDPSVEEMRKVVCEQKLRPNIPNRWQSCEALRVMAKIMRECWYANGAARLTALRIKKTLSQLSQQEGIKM

[13] = target: T6, TGF-beta receptor type-1 (Homo sapiens); conditions: at 10 µM
[14] = target: Insulin-like growth factor 1 receptor (Homo sapiens) (UniProt P08069); conditions: at 10 µM
Insulin-like growth factor 1 receptor (Homo sapiens), sequence (P08069 31-736 limits assumed): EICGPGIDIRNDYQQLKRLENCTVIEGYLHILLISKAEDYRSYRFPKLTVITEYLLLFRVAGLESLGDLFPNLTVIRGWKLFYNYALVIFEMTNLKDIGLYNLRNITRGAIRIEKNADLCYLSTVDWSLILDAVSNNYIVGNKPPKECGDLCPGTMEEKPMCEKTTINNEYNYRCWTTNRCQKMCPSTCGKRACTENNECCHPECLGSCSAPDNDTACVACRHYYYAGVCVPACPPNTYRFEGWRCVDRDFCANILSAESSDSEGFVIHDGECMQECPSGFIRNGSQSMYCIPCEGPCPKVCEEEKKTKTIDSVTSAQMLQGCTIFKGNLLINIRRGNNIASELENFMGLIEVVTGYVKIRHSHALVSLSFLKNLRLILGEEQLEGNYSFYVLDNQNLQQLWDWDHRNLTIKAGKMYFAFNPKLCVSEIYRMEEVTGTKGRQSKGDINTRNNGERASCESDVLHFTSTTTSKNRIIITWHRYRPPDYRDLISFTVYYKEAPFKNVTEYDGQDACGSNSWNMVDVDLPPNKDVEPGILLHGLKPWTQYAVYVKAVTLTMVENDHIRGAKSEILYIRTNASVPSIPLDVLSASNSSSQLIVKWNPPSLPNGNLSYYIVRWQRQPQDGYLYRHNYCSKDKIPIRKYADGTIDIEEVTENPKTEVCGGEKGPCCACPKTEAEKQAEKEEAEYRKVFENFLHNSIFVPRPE
Insulin-like growth factor 1 receptor (Homo sapiens), sequence (P08069 741-1367 limits assumed): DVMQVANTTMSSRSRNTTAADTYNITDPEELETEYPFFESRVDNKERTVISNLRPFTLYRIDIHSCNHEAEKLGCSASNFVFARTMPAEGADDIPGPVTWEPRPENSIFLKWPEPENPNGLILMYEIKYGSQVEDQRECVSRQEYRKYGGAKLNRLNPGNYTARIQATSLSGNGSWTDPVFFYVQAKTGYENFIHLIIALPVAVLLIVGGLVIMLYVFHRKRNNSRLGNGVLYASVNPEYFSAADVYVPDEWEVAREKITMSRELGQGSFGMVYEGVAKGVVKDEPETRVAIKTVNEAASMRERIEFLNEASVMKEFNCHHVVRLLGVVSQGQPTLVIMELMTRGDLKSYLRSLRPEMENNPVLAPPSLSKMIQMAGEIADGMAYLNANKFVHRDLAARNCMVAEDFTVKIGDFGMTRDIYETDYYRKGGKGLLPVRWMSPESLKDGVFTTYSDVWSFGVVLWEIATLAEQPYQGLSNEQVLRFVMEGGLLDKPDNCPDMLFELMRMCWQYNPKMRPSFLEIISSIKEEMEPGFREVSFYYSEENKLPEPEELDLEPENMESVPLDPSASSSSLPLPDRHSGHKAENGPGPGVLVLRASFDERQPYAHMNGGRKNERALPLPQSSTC

[15] = target: T7, Inhibitor of nuclear factor kappa-B kinase subunit beta (Homo sapiens) (UniProt O14920); conditions: at 10 µM
T7 sequence (whole entry): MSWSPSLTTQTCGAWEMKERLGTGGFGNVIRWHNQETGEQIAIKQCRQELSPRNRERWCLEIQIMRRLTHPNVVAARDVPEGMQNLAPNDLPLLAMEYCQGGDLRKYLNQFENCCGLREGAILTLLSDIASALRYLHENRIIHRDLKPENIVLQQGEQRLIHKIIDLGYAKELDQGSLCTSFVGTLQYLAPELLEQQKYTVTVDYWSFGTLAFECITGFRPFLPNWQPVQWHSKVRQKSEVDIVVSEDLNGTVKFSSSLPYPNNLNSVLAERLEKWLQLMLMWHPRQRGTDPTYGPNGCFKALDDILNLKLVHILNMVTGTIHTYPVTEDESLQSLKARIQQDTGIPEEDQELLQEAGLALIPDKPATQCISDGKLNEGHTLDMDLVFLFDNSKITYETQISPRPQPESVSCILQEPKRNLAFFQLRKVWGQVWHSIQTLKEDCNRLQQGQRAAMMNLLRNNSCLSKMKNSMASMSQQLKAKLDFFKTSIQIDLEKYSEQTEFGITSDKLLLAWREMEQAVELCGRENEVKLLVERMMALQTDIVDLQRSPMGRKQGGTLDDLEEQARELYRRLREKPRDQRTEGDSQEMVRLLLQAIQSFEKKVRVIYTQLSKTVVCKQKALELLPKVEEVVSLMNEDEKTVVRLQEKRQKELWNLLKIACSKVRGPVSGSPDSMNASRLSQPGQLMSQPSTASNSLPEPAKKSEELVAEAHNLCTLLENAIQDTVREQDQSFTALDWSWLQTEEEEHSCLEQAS

SMILES: Nc1nc(Nc2ccc(S(N)(=O)=O)cc2)nn1C(=O)c1c(F)cccc1F
- residual activity [1]: 11%
- residual activity [2]: 82%
- residual activity [3]: 34%
- residual activity [4]: 15%
- residual activity [5]: 4%
- residual activity [6]: 6%
- residual activity [7]: 2%
- residual activity [8]: 18%
- residual activity [9]: 4%
- residual activity [10]: 72%
- residual activity [11]: 19%
- residual activity [12]: 105%
- residual activity [13]: 62%
- residual activity [14]: 63%
- residual activity [15]: 69%
